# According to PubChem BioAssay (NCATS):
# Active and inactive are the calls of the source. Calls come from the whole dose curve; as a rule, active = well fitted curve in the direction sought with a large enough effect; inconclusive = small, poorly fitted or top-dose-only effect, or another doubt; inactive = no such curve, though single readings can be large or run the other way.
# Assay: Cellular Toxicity (caspase-3) BJ (AID 658)
# Conditions: BJ fibroblasts, luminescence, normalized: DMSO 0%, staurosporine 100%; series mostly up to 91.7 µM
# Excerpt: NIH Chemical Genomics Center [NCGC]
# NIH Molecular Libraries Screening Centers Network [MLSCN]
# National Institutes of Environmental Health Sciences [NIEHS]
# National Toxicology Program [NTP]
# We have developed a 1536-well cell-based assay for quantitative high throughput screening (qHTS) against a number of cell lines to determine in vitro caspase 3/7 activity of small molecules. This particular assay uses BJ cell line which is derived from normal human foreskin fibroblast.
# NCGC Assay Protocol Summary:
# The Caspase-Glo 3/7 assay (Promega) is a homogeneous method to measure caspase-3 and caspase-7 activities in cultured cells. The quantitation of caspase 3/7 activity is based on the cleavage of a peptide-aminoluciferin substrate. After caspase cleaves the substrate the free aminoluciferin is liberated and serves as the substrate of luciferase, which generates the light. The luminescent signal is proportional to amount of caspase 3/7 activity present.
# Using the Caspase-Glo 3/7 assay, the amount of caspase 3/7 activity was measured in the BJ cell line with complete culture medium following compound treatment for 16 hours. The assay was performed in opaque white 1536-well plates. In the screen, staurosporine and tamoxifen were used as positive controls. Library compounds were measured for their ability to cause the activation of caspase 3/7 in the cell line, as reflected by an increase in luminescence signal, in a concentration-dependent manner. Data were normalized to the controls for basal activity (DMSO only) and 100% stimulation (10 uM staurosporine). AC50 values were determined from concentration-response data modeled with the standard Hill equation.
# qHTS protocol for caspase 3/7 assay in the BJ cells
# [Step] [Parameter] [Value] [Description]
# 1. Reagent; 5 uL; 1000 the BJ cells/well
# 2. Time; 5 hr; 37 °C incubation
# 4. Controls; 23 nL; Tamoxifen 0.23 uM to 100 uM & staurosporine 1.4 pM to 100 uM
# 5. Time; 16 hr; 37 °C incubation
# 6. Reagent; 5 uL; Caspase-Glo 3/7 reagent
# 7. Time; 1 hr; Room Temperature
# 8. Detection; Luminescence; Viewlux plate reader
# Keywords: caspase 3/7, apoptosis, the BJ cell line, luminescence, NTPHTS, NTPHTS_NCGC, NIEHS, EPA, DSSTox, MLSMR, MLSCN, NIH Roadmap, qHTS, NCGC
row,SMILES,outcome
1,C=Cc1ccccc1Cl,inactive
2,CCCN(CCC)C(=O)SCC,inactive
3,COC(=O)c1ccc(C=O)cc1,inactive
4,COc1cc(/C=C/c2ccccc2)oc(=O)c1,inactive
5,Cc1c(N=C=O)cccc1N=C=O,inactive
6,CCO,inactive
7,Clc1cc(Cl)c(Cl)c(Cl)c1Cl,inactive
8,CCCCCCCCCCCCCC(=O)O,inactive
9,CC1(C)CC(N=C=O)CC(C)(CN=C=O)C1 (stereo not given),inactive
10,O=C(O)c1ccccc1,inactive
11,Cc1ccccc1C,inactive
12,COC(=O)CCCCC(=O)OC,inactive
13,Nc1ccc(Cl)cc1Cl,inactive
14,CCCCOCCO,inactive
15,c1ccc2c(c1)c1cccc3ccc4cccc2c4c31,inactive
16,O=S(=O)(O)c1ccccc1,inactive
17,CCC(C)c1ccccc1O (stereo not given),inactive
18,C=CC(=O)OCCOCCOCCOCCOC(=O)C=C,inactive
19,C=CCc1ccc(OC)c(OC)c1,inactive
20,COC(=O)c1ccc(C)cc1,inactive

row,SMILES,outcome
1,O[C@@H]([C@H](O)[C@@H](O)CBr)[C@@H](O)CBr,inactive
2,Nc1ccc(S(=O)(=O)O)cc1,inactive
3,OCCNCCO,inactive
4,CCCCC(CC)CN (stereo not given),inactive
5,O=C(/C=C/c1ccc(O)c(O)c1)O[C@@H](C(=O)O)[C@@H](OC(=O)/C=C/c1ccc(O)c(O)c1)C(=O)O,inactive
6,CC(=O)OC/C=C(\C)CCC=C(C)C,inactive
7,Cc1ccc([N+](=O)[O-])cc1N,inactive
8,Clc1cc(Cl)c(Cl)cc1Cl,inactive
9,c1ccccc1,inactive
10,O=NO,inactive
11,O=C(O)c1ccc(O)cc1O,inactive
12,CC1=CC(C)(C)Nc2ccccc21,inactive
13,CCC(O)OC(O)CC (stereo not given),inactive
14,C=CCOC(=O)c1ccccc1C(=O)OCC=C,inactive
15,COc1ccc2nc(N)sc2c1,inactive
16,ClCCCl,inactive
17,CCCCCCCCCCCCCCC1CO1 (stereo not given),inactive
18,O=[N+]([O-])c1cccc(Cl)c1Cl,inactive
19,CCCCCCCCO,inactive
20,O=C1CCc2ccccc2O1,inactive
